Only some compounds are listed: those with a hit (about 16% of all), similar ones and a draw of the others.
uPA generation: qHTS for Inhibitors of Cell Surface uPA Generation; cell surface uPA generation assay, qHTS; Potency, µM (top dose mostly 38.3 µM), for inactives: at the highest dose activity change, negative = inhibition, actives largely listed as inhibitors; 330,000 compounds, 0.31% hits; AID 540303, 2011; active = well fitted inhibition curve with a large enough effect; inconclusive = small, poorly fitted or top-dose-only effect; inactive = no such curve, though single readings can be large or run the other way; tested in mouse RAW 264.7 cells; note: potency is the fitted concentration of half-maximal effect; % is set by controls: 0 for no effect and ±100 for the full control effect; nearly all actives have a fitted effect of over 55% in size
TDP1 block: qHTS Assay for Inhibitors of Tyrosyl-DNA Phosphodiesterase (TDP1). Tyrosyl-DNA phosphodiesterase 1 (Homo sapiens), Q9NUW8. recombinant TDP1, AlphaScreen DNA substrate cleavage. Potency, µM (titrated, usually from 130 µM), for the others: at the highest dose activity change, negative = inhibition, actives largely listed as inhibitors. 350,000 compounds, 0.28% hits; note: potency is the fitted concentration of half-maximal effect; % is set by controls: 0 for no effect and ±100 for the full control effect; nearly all actives have a fitted effect of over 40% in size
Target sequence (Q9NUW8 whole entry, looked up): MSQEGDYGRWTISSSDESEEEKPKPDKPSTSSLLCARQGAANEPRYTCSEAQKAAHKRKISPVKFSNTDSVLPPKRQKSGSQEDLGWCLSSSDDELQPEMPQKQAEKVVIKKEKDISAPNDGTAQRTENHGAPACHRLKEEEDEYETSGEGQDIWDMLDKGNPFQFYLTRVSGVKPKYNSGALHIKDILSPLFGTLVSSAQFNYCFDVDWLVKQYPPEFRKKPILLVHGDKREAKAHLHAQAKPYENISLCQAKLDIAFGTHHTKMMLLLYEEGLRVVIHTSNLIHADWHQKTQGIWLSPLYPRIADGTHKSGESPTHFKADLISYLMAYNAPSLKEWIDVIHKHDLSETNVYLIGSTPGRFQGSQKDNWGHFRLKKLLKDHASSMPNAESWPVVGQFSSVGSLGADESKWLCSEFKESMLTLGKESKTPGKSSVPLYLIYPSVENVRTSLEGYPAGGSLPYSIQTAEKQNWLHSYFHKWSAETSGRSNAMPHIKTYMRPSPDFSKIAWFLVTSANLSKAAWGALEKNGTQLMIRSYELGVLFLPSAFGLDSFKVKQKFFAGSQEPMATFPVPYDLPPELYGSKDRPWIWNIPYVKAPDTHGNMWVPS
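Compounds were preincubated with Tdp1 (1 nM final) for 15 min at room temperature before substrate (15 nM final) started a 5 min reaction; beads (10 ug/ml final) were then added for 10 min before AlphaScreen detection.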
DT40 TDP1 CPT: qHTS for Inhibitors of human tyrosyl-DNA phosphodiesterase 1 (TDP1): qHTS in cells in presence of CPT. Potency, µM (series often up to 46.2 µM), without a hit: at the top dose activity change, negative = growth inhibition, actives largely listed as inhibitors. chicken DT40 Tdp1-/-;hTDP1 cells + 20 nM CPT, ATP luminescence, 48 h. AID 686979, 2013. 420,000 compounds, 12% hits; note: potency is the fitted concentration of half-maximal effect; % is set by controls: 0 for no effect and ±100 for the full control effect; nearly all actives have a fitted effect of over 55% in size
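Cell growth measured by CellTiter-Glo luminescence after a minimum 48 h, 37 C compound exposure with 20 nM CPT in Tdp1-knockout DT40 cells stably expressing hTDP1, seeded 400/well; qHTS titration format.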
TDP1 cell noCPT: qHTS for Inhibitors of human tyrosyl-DNA phosphodiesterase 1 (TDP1): qHTS in cells in absence of CPT | 420,000 compounds, 15% hits | DT40 Tdp1-/- hTDP1 cells, no CPT, ATP luminescence, 48 h | AID 686978, 2013 | Potency, µM (doses to about 46.2 µM), for inactives: at the highest dose activity change, negative = growth inhibition, usual class: inhibitors; note: potency is the fitted concentration of half-maximal effect; % is set by controls: 0 for no effect and ±100 for the full control effect; nearly all actives have a fitted effect of over 55% in size
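Camptothecin absent (DMSO only). Human TDP1-complemented DT40 knockout cells, 400 cells/well, 37 °C for minimum 48 hr; ATP measured via CellTiter-Glo, 30 min dark incubation, luminescence.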
miR-21 act: qHTS Assay for Modulators of miRNAs and/orActivators of miR-21; HeLa miR-21 FLuc reporter, luciferase, 48 h; Potency, µM (highest dose often 38.3 µM), for inactives: at the top dose activity change, positive = activation, most hits filed as activators; 340,000 tested, under 10 active; AID 2288, 2010;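 note: % of control where 0% means no effect; miR-21 action dims this reporter so a rising signal means less miR-21 action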
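Using DMEM plus 10% FBS, HeLa miR-21-FLuc cells are incubated with test compounds (final up to about 40uM) for 48 hours; firefly luciferase signal is then imaged following reagent-mediated lysis.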
The depositor's hits bear a star; ? = inconclusive; / = no result shown; [ ] = dose if it differs, or a comment. Unless noted, calls come from the whole dose curve; as a rule, active = well fitted curve in the direction sought with a large enough effect; inconclusive = small, poorly fitted or top-dose-only effect, or another doubt; inactive = no such curve, though single readings can be large; an effect the other way counts as inactive or inconclusive.

SMILES | uPA generation | TDP1 block | DT40 TDP1 CPT | TDP1 cell noCPT | miR-21 act
CC(C)NC(=O)C1(C)CSCC(=O)N1Cc1ccco1 (configuration not stated) | / | / | 26% | 11% | /
CCOc1ccc(-c2c(C(=O)N/N=C/c3c[nH]c4ccccc34)nnn2-c2nonc2N)cc1 | -15% | 2% | ? | 16µM* | 10%
c1ccc(Sc2ccccc2CN2CCCC2)cc1 | -1% | / | 8% | -25% | /
Cc1ccc(-c2nc3ccc(Cl)cc3c(=O)n2O)cc1 | 6% | / | ? | 16µM* | 2%
COc1ccc(C(=O)NNC(=O)CSc2nc3c([nH]2)c(=O)n(C)c(=O)n3C)cc1 | 10% | 8% | 4% | 6% | 3%
CCCCN(C)C(=O)CS(=O)(=O)Cc1nc(-c2cccc(OC)c2)oc1C | 18% | 3% | -2% | -28% | -1%
Cc1ccc(-n2c(N)cc(=O)nc2SCC(=O)NC2CCCCC2)cc1C | 16% | 1% | 9% | 5% | 1%
COc1ccc(C(=O)OCC(=O)NC(=O)NC2CCCC2)cc1[N+](=O)[O-] | -1% | 2% | -1% | -3% | /
CCCN(CCC)CCNC(=O)CS(=O)Cc1nc(-c2ccc(OC)c(OC)c2)oc1C (configuration not stated) | / | 5% | -15% | ? | -1%
O=C(NCCO)c1ccc(Oc2ccc(C(F)(F)F)cc2[N+](=O)[O-])cc1 | 0% | 6% | -23% | ? | -1%
CC(C)CC(N)c1csc(NC(=O)C(c2ccccc2)c2ccccc2)n1 (configuration not stated) | / | / | 18µM* | 6.5µM* | /
Nc1ncnc2c1ncn2[C@@H]1O[C@H](CN=C2NS(=O)(=O)c3ccccc32)[C@@H](O)[C@H]1O | 5% | -1% | -29% | -4% | /
COc1ccc(-c2noc(CCC(=O)Nc3ccc4c(c3)OCCO4)n2)cc1 | 6% | 0% | 16µM* | 15µM* | -10%
CC(=O)c1ccc(NC(=O)CCn2nc(C)c(S(=O)(=O)N3CCC(C)CC3)c2C)cc1 | / | 9% | ? | ? | 7%
O=C(c1cc2cc(F)ccc2[nH]1)N1CCN(C(=O)c2ccco2)CC1 | 10% | 3% | ? | 21µM* | -14%
CCOC(=O)N1CCN(Cc2nc3ccc([N+](=O)[O-])cc3c(=O)n2-c2ccc(OC)cc2OC)CC1 | -1% | / | ? | ? | 3%
COc1ccc(-c2nc3cnc(N4CCNCC4)nc3n(-c3ccc(OC)cc3)c2=O)cc1 | / | / | 18µM* | ? | /
CCN(CC)S(=O)(=O)c1ccc(Nc2nc3ccccc3n3nnnc23)cc1 | -2% | 4% | 23µM* | 16µM* | -41%
O=C(CCCSc1ccccc1)Nc1nc(-c2ccccn2)cs1 | -1% | 9% | 29µM* | 16µM* | -2%
COC(=O)C1=C(C)NC(=O)NC1c1ccc(-c2ccc(Cl)cc2)o1 (configuration not stated) | -11% | 6% | -28% | ? | -9%
O=C(CCc1c[nH]c2ccccc12)Nc1ccc(S(=O)(=O)Nc2ncccn2)cc1 | 6% | 8% | 2% | -12% | -2%
O=C(CCc1nc2ccccc2c(=O)[nH]1)NNC(=O)COc1ccc(Br)cc1 | 1% | -7% | ? | -2% | /
CCOc1ccccc1OCCCCn1c(-c2ccc(Cl)cc2)nc2ccccc2c1=O | / | / | ? | -9% | 2%
COc1ccc(C(O)(CCC(C)C)C(CN2CCOCC2)c2ccccc2)cc1 (configuration not stated) | -15% | / | 23µM* | 21µM* | 16%
Clc1ccc(CN2CCN(c3ncccn3)CC2)cc1 | -1% | / | -26% | -17% | 0%
SMILES | uPA generation | TDP1 block | DT40 TDP1 CPT | TDP1 cell noCPT | miR-21 act
Cc1ccc(Nc2nc(-c3sc(NC(=O)c4ccco4)nc3C)cs2)cc1 | -28% | 4% | ? | 13µM* | -1%
Cc1ccc(N(CC(=O)NC(C)(C)C)C(=O)CNC(=O)c2cccs2)c(C)c1 | 8% | -2% | 17% | -14% | -1%
COc1ccc(Nc2nc3ccc(Cl)cc3n3nnnc23)cc1OC | / | 2% | ? | 16µM* | -3%
COc1ccc(CNc2nc3ccccc3n2Cc2ccccc2)cc1OC | -2% | 6% | ? | 18µM* | 10%
COc1ccc(-c2ccc(CCC(=O)O)n2CC(=O)Nc2cccc(Cl)c2C)cc1 | / | 9% | 9% | -22% | 4%
COc1ccc(-n2nc3c(c2NC(=O)CCCl)CSC3)cc1 | -6% | / | ? | 18µM* | -1%
CCOC(=O)COc1ccc2c(c1)c(C(=O)OCC)c(C)n2CC | 7% | 0% | 9% | -7% | -3%
CC1(O)CC(c2ccc(Cl)cc2)=NN1C(=O)c1ccc(Cl)cc1 (configuration not stated) | -18% | / | 10µM* | 16µM* | 1%
CCOc1ccc(NC(=O)c2noc3c2CSc2ccccc2-3)cc1 | / | 9% | -9% | -25% | -1%
COc1cc(/C=C\c2ccc(OC)cc2OC)cc(OC)c1 | / | / | 7.5µM* | ? | /
Cc1ccc(-n2nc3c(=O)n(CCCC(=O)NCC(C)c4ccccc4)nc(C)c3c2C)cc1 (configuration not stated) | ? | 6% | ? | 15µM* | -2%
Cc1ccc(N(C)C(=O)c2sc3nc4n(c(=O)c3c2C)CCCC4)cc1C | / | -6% | 23µM* | 18µM* | -14%
COc1ccccc1NC(=O)Cc1nnc(SCC(=O)Nc2ccccc2F)n1C | 0% | 0% | 16µM* | ? | -3%
Cc1ccccc1CN1C(=O)CN(S(C)(=O)=O)CC1(C)C(=O)Nc1c(C)cccc1C (configuration not stated) | / | / | -3% | 6% | /
